Assay [1] in a line: resazurin metabolic signal in HepG2 cells – cell-based, resazurin fluorescence, 24 h, PK04 Diversity Set, profiling panel (AID 1172). Note: test concentration not given here. To be noted: HepG2 viability, higher = more signal.
The nature of assay [2]: budding yeast growth changes without added modifier – OD600, strain BY4716, 24 h, basal condition, primary screen (AID 1173). The settings on record: S. cerevisiae BY4716 growth, OD600, 24 h; higher = more signal, called active from +8 up or from −8 down.
The nature of assay [3]: viability profiling in MM1S myeloma cells – cell-based, resazurin fluorescence, basal, 24 h, PK04 Diversity Set, profiling panel (AID 1174).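 Note: MM1S multiple myeloma cell line; test concentration not given here.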 To be noted: higher = more signal, called active from +8 up or from −8 down.
Assay [4] concerns the target Dihydroorotate dehydrogenase (quinone), mitochondrial (Plasmodium falciparum (isolate 3D7)) (UniProt Q08210). The assay is described as follows: inhibition of P. falciparum DHODH – biochemical, C-terminal His tag, absorbance 600 nm, primary screen (AID 1175).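 Note: recombinant parasite enzyme with a five histidine tag at its C terminus; test concentration not given here.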 The settings on record: PfDHODH enzyme, DCIP absorbance 600 nm; higher = more signal, called active from +8 up or from −8 down.

The nature of assay [5]: inhibition of PAO1 biofilm formation – strain PAO1, LB-PBS medium, absorbance 600 nm, primary screen (AID 1176). Note: test concentration not given here. To be noted: P. aeruginosa PAO1 growth/biofilm, A600, 12 h; higher = more signal.
The nature of assay [6]: growth modulation of vineyard yeast isolate – strain RM11-1a, OD600, basal, 24 h, primary screen (AID 1177).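 Note: cultures grown under basal conditions with no added stressor; test concentration not given here.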 To be noted: S. cerevisiae RM11-1a growth, OD600, 24 h; higher = more signal, called active from +8 up or from −8 down.
Assay [7] is described as follows: growth of efflux-deficient E. coli DRC39 – strain DRC39, OD650, 24 h, E. coli filamentation inducers, primary screen (AID 1178).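 Note: growth measured as culture turbidity by optical density at 650 nm; test concentration not given here.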 To be noted: E. coli DRC39 acrAB, higher = more signal, called active from +8 up or from −8 down.
A short description of assay [8]: growth of efflux-deficient E. coli DRC39 – strain DRC39, OD650, 48 h, E. coli filamentation inducers, primary screen (AID 1179).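 Note: screen aims at cell division blockers that make cells filament.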 To be noted: E. coli DRC39 delta-acrAB growth, higher = more signal, called active from +8 up or from −8 down.
Assay [9] can be described thus: viability profiling in RPMI8226 myeloma cells – cell-based, resazurin fluorescence, basal, 24 h, PK04 Diversity Set, profiling panel (AID 1180).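 Note: RPMI8826 multiple myeloma cell line at 5000 cells per well; test concentration not given here.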 To be noted: higher = more signal.
Assay [10] has as its target E3 ubiquitin-protein ligase XIAP (Homo sapiens) (UniProt P98170). Nature of the assay: small molecules binding XIAP protein – biophysical, small-molecule microarray, fluorescence 635 nm, primary screen (AID 1181).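 Note: score merges 667 nm emission and signal to noise over triplicate slides.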 The settings on record: higher = more signal.

Among the data in PubChem BioAssay are z-score and composite z-score values, retold here.

Active and inactive are the calls of the source. Unless noted, the rule behind the calls is not given here.

Sequence of Dihydroorotate dehydrogenase (quinone), mitochondrial (Plasmodium falciparum (isolate 3D7)) (Q08210 whole entry, looked up): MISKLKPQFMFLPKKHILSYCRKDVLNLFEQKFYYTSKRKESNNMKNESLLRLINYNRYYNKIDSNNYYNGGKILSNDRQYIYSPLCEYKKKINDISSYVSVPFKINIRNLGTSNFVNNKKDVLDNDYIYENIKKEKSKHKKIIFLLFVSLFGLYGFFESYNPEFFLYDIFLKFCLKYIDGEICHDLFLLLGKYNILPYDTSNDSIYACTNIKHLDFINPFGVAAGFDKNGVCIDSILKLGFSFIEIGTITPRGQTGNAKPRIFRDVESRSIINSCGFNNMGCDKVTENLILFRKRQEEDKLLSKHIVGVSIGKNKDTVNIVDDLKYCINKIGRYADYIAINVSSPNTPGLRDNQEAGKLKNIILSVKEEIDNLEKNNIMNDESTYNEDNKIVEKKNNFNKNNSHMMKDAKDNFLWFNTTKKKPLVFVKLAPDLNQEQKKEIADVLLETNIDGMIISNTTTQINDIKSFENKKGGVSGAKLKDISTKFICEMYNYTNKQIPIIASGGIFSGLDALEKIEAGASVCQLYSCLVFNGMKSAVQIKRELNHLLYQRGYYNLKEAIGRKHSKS
Sequence of E3 ubiquitin-protein ligase XIAP (Homo sapiens) (P98170 whole entry, looked up): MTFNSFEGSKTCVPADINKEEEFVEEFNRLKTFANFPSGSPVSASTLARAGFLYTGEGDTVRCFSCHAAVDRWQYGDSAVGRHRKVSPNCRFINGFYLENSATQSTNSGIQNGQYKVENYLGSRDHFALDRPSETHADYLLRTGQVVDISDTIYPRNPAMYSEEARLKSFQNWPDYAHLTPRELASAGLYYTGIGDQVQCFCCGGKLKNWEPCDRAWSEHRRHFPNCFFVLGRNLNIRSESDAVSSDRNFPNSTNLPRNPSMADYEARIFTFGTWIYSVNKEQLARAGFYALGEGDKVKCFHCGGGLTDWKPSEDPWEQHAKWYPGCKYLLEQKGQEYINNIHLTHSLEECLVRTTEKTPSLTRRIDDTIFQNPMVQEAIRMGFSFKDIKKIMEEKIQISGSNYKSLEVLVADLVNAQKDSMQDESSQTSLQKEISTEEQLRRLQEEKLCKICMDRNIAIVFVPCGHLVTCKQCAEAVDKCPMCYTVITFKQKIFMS

Take `CC(C)=NOCc1cccc(-c2cc(-c3ccccc3)no2)c1`: the z-score in assay [1] is -0.714; in assay [2] it was 0.671 (inactive); in assay [3], -0.862 (inactive); in [5], 0.475 (inactive); in [6], -0.39 (inactive); in assay [7] it was 1.19 (inactive). For the same compound, the z-score in assay [8] is -1.41 (inactive); in assay [9], -0.975. The composite z-score in assay [4] was -0.502 (inactive); in [10] it was -0.288.
For `CCOC(=O)CCN1C(=O)[C@H]2[C@H]3[C@H](O)[C@H](O)CC(=NOCc4ccccc4)[C@@H]3CC[C@H]2C1=O`, the z-score in assay [1] was -0.0233; in assay [2] it was -0.949 (inactive); in [3], -0.406 (inactive); in [5] it was 0.683 (inactive); in assay [6] it was -0.172 (inactive); in assay [7], -0.852 (inactive). Besides, the figures for the z-score in assay [8] and in [9] were -0.599 (inactive) and -0.103, respectively. The composite z-score in [4] is 0.404 (inactive); in assay [10], 0.0455.
As to `COc1cccc([C@H]2Oc3ccc(OC)cc3C(=NO[C@H](C)c3cn([C@@H]4COC[C@H]4O)nn3)[C@@H]2O)c1`, the z-score in assay [1] was -0.859; in assay [2] it was -0.117 (inactive); in assay [3], 0.0029 (inactive); in [5], -0.409 (inactive); in assay [6], -0.761 (inactive); in assay [7] it was -0.537 (inactive). For the same compound, the figures for the z-score in assay [8] and in [9] were -2.22 (inactive) and -0.238, respectively. In addition, the values for the composite z-score in [4] and in [10] were -2.1 (inactive) and 0.0264, respectively.
As for `CC(CCN1CCCCc2nc(C)c(C)cc21)=NOC(C)CN1CCCc2nc(C)c(C)cc21` (stereo not given), the z-score is -0.0636 in [1]; -0.0975 (inactive) in [2]; -0.542 (inactive) in assay [3]; 1.03 (inactive) in [5]; 0.325 (inactive) in [6]; 0.529 (inactive) in assay [7]. Moreover, the z-score in assay [8] is -0.936 (inactive); in [9], -0.0794. The values for the composite z-score in [4] and in assay [10] were 0.333 (inactive) and 1.56, respectively.
With `COC(=O)CC=C[C@H](C)[C@@H](OCc1ccccc1Br)C(C)C`, the z-score in [1] is -0.285; in [2] it was -0.553 (inactive); in [3] it was -2.19 (inactive); in [5] it was 0.274 (inactive); in assay [6], -0.158 (inactive); in assay [7] it was 0.824 (inactive). In addition, the figures for the z-score in [8] and in [9] were 0.661 (inactive) and -1.89, respectively. Moreover, the composite z-score in [4] is -0.216 (inactive); in [10] it was 0.157.
For `COc1ccc(COC(=O)NN=C2C[C@@H](O)[C@@H](O)[C@@H]3[C@@H]4C(=O)N(Cc5ccc6c(c5)OCO6)C(=O)[C@@H]4CC[C@@H]23)cc1`, the z-score was 0.466 in assay [1]; -0.839 (inactive) in assay [2]; 0.401 (inactive) in assay [3]; 2.55 (inactive) in assay [5]; -1.83 (inactive) in [6]; -0.459 (inactive) in assay [7]. In addition, the z-score in assay [8] is -0.279 (inactive); in assay [9], 1.24. For the same compound, the composite z-score was -1.68 (inactive) in assay [4] and -0.0792 in assay [10].
As for `O[C@@H](Cc1ccccc1)[C@H]1C2C=CCCC(c3ccccc3)=C2CN1Cc1cccc(Cl)c1` (stereo not given in full), the z-score in assay [1] was 0.689; in [2] it was -3.75 (inactive); in assay [3] it was -0.146 (inactive); in [5], 1.56 (inactive); in assay [6], -0.53 (inactive); in [7], 3.04 (inactive). Further, the z-score in [8] was 1.85 (inactive); in assay [9], -0.0337. In addition, the composite z-score in assay [4] was 0.426 (inactive); in [10] it was 0.25.
Take `CC(=O)C[C@H](O)[C@@H](NC(=O)OC(C)(C)C)C(C)C`: the z-score in assay [1] was -0.519; in assay [2], -1.33 (inactive); in [3] it was 0.481 (inactive); in assay [5], 0.0494 (inactive); in assay [6], -0.407 (inactive); in assay [7] it was -1.86 (inactive). The z-score is -1.1 (inactive) in assay [8] and -0.228 in assay [9]. The composite z-score in assay [4] was -3.13 (inactive); in [10], -0.195.
As to `Cc1cc2c(nc1C)CCCN2CC(O)CN1CCN(C)CC1` (stereo not given), the z-score is -0.406 in [1]; -0.428 (inactive) in assay [2]; -0.709 (inactive) in assay [3]; 1.02 (inactive) in assay [5]; -0.185 (inactive) in [6]; -0.233 (inactive) in assay [7]. Also, the z-score in assay [8] was -0.125 (inactive); in assay [9], -0.0252. Moreover, the composite z-score was -1.14 (inactive) in assay [4] and 1.64 in assay [10].
As to `CCOC(=O)CCN1C(=O)[C@H]2[C@H]3[C@H](O)C=CC(=O)[C@@H]3CC[C@H]2C1=O`, the z-score in assay [1] was -0.0089; in assay [2], 0.454 (inactive); in assay [3] it was 0.606 (inactive); in assay [5], 0.0942 (inactive); in assay [6] it was 0.713 (inactive); in assay [7] it was 0.446 (inactive). For the same compound, the z-score in assay [8] was -0.689 (inactive); in assay [9], 0.353. The composite z-score is 0.231 (inactive) in assay [4] and 0.0356 in [10].
As for `N#Cc1ccc(NN2C(C(O)c3cccc4ccccc34)C=CC3C(=O)N(c4ccccc4)C(=O)C32)cc1` (stereo not given), the z-score in assay [1] was -0.707; in assay [2], 0.185 (inactive); in assay [3], -0.605 (inactive); in assay [5] it was 0.487 (inactive); in assay [6] it was 0.806 (inactive); in assay [7], -0.586 (inactive). The z-score in assay [8] was 0.434 (inactive); in [9], -0.28. Besides, the results for the composite z-score in [4] and in assay [10] were 0.199 (inactive) and 0.0791, respectively.
On to `CCCNC(=O)[C@@H]1c2ccccc2C(=O)N(Cc2ccccc2Cl)[C@H]1c1ccc(CO)cc1`, for which the z-score in assay [1] was 1.44; in [2], -0.768 (inactive); in [3], 0.496 (inactive); in assay [5], -0.217 (inactive); in assay [6], 0.251 (inactive); in assay [7] it was 0.812 (inactive). For the same compound, the z-score in assay [8] is 0.829 (inactive); in assay [9], 1.45. Besides, the results for the composite z-score in assay [4] and in assay [10] were -0.227 (inactive) and -0.078, respectively.
Take `CC(C)(C)OC(=O)CC[C@]1(C(N)=O)COC(c2ccc(OCCCO)cc2)=N1`: the z-score was -0.722 in assay [1]; 0.0462 (inactive) in [2]; -1.43 (inactive) in assay [3]; 0.134 (inactive) in [5]; -0.788 (inactive) in [6]; -0.34 (inactive) in assay [7]. Moreover, the results for the z-score in assay [8] and in [9] were 0.381 (inactive) and -0.751, respectively. In addition, the composite z-score in assay [4] was 0.0996 (inactive); in assay [10] it was 0.276.
